Experimental data as given in PubChem BioAssay AID1159580 (chemical genetic matrix, 2015).
Where “and” joins values, the source holds several entries; their conditions need not be identical. Equal entries are not always repeated. The campaign covered roughly 5,500 compounds. About 2,000 (36%) were called active. Inconclusive results (about 18%) are left out. Cut-off read from the data, not from the text of the source: active = normalized growth mostly below about 0.91 (no sharp cut-off); inconclusive = no clear call, values can overlap the other calls; inactive = mostly above about 0.92. Some of the results follow.

Experiment: chemical genetic growth profiling, strain panel (AID 1159580);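 note: tested at 20 µM; growth read once vehicle control cultures reached saturation at 30 °C; 1 = growth at the plate median or of vehicle wells; lower values mean less growth of the strain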
Conditions: S. cerevisiae deletion strains, growth OD

Measured: normalized growth

CCn1nc(C(=O)O)c(=O)c2cc3c(cc21)OCO3
inactive: locus YAL013W, strain DEP1, active compounds read low 1.01 | locus YAL021C, strain ccr4, active compounds read low 1 | locus YAL026C, strain drs2, active compounds read low 0.999 | locus YAL030W, strain snc1, active compounds read low 1.01 | locus YAL040C, strain CLN3, active compounds read low 0.955 | locus YBL061C, strain skt5, active compounds read low 1.02 | locus YBR009C, strain hhf1, active compounds read low 0.989 | locus YBR021W, strain FUR4, active compounds read low 1.03 | locus YBR023C, strain chs3, active compounds read low 1.03 | locus YBR171W, strain sec66, active compounds read low 1 | locus YBR229C, strain ROT2, active compounds read low 1.01 | locus YBR231C, strain swc5, active compounds read low 1.03 | locus YBR279W, strain paf1, active compounds read low 1 | locus YCL011C, strain gbp2, active compounds read low 0.987 | locus YCL016C, strain dcc1, active compounds read low 0.99 | locus YCL029C, strain bik1, active compounds read low 1.01 | locus YCL069W, strain vba3, active compounds read low 1.01 | locus YCR088W, strain abp1, active compounds read low 1 | locus YDL005C, strain med2, active compounds read low 0.998 | locus YDL035C, strain GPR1, active compounds read low 1 | locus YDL040C, strain nat1, active compounds read low 1.01 | locus YDL074C, strain BRE1, active compounds read low 1.04 | locus YDL101C, strain DUN1, active compounds read low 1.01 | locus YDL134C, strain PPH21, active compounds read low 1 | locus YDL185W, strain tfp1, active compounds read low 1.03 | locus YDL192W, strain arf1, active compounds read low 1.03 | locus YDR001C, strain nth1, active compounds read low 0.996 | locus YDR069C, strain doa4, active compounds read low 1.02 | locus YDR101C, strain arx1, active compounds read low 0.992 | locus YDR137W, strain rgp1, active compounds read low 0.949 | locus YDR150W, strain NUM1, active compounds read low 1.01 | locus YDR159W, strain sac3, active compounds read low 0.959 | locus YDR162C, strain NBP2, active compounds read low 1.01 | locus YDR195W, strain ref2 1.01 | locus YDR297W, strain sur2, active compounds read low 1.01 | locus YDR318W, strain mcm21, active compounds read low 1.02 | locus YDR334W, strain swr1, active compounds read low 1 | locus YDR335W, strain msn5, active compounds read low 1.01 | locus YDR363W, strain ESC2, active compounds read low 0.967 | locus YDR388W, active compounds read low 1.02 | locus YDR392W, strain spt3, active compounds read low 0.987 | locus YDR502C, strain sam2, active compounds read low 1.02 | locus YEL003W, strain gim4, active compounds read low 1.02 | locus YEL037C, strain rad23, active compounds read low 1.01 | locus YEL061C, strain CIN8 (second series), active compounds read low 1.01 | locus YEL061C, strain CIN8, active compounds read low 1.01 | locus YER002W, strain NOP16, active compounds read low 1.02 | locus YER015W, strain faa2, active compounds read low 1.02 | locus YER016W, strain bim1, active compounds read low 0.996 | locus YER110C, active compounds read low 1.02 | locus YER111C, strain swi4, active compounds read low 1 | locus YER155C, strain BEM2 (second series), active compounds read low 1.06 | locus YER155C, strain BEM2, active compounds read low 0.999 | locus YER167W, strain BCK2, active compounds read low 0.993 | locus YFR010W, strain ubp6, active compounds read low 1.03 | locus YGL078C, strain dbp3, active compounds read low 1.01 | locus YGL086W, strain mad1, active compounds read low 1 | locus YGL167C, strain pmr1, active compounds read low 1.03 | locus YGL173C, strain kem1, active compounds read low 1.01 | locus YGL227W, strain vid30, active compounds read low 1.01 | locus YGL240W, strain doc1, active compounds read low 1.03 | locus YGL248W, strain PDE1, active compounds read low 1.03 | locus YGL253W, strain hxk2, active compounds read low 1.01 | locus YGR078C, strain PAC10, active compounds read low 1.02 and 1.01 | locus YGR135W, strain pre9, active compounds read low 1.04 | locus YGR252W, strain gcn5, active compounds read low 1.05 | locus YHR013C, strain ard1, active compounds read low 1 | locus YHR027C, strain rpn1, active compounds read low 1.01 | locus YHR030C, strain SLT2, active compounds read low 1.01 and 0.999 | locus YHR079C, strain IRE1 (second series), active compounds read low 1.01 | locus YHR079C, strain IRE1, active compounds read low 0.999 | locus YHR094C, strain hxt1, active compounds read low 1.01 | locus YHR129C, strain ARP1, active compounds read low 1 | locus YHR142W, strain chs7, active compounds read low 1.01 | locus YHR200W, strain rpn10, active compounds read low 1.03 | locus YIL066C, strain RNR3, active compounds read low 1.01 | locus YIL073C, strain SPO22, active compounds read low 1.04 | locus YIL125W, strain kgd1, active compounds read low 1.01 | locus YIR030C, strain dcg1, active compounds read low 1.01 | locus YJL092W, strain hpr5, active compounds read low 1.02 | locus YJL095W, strain BCK1 (second series), active compounds read low 1.02 | locus YJL095W, strain BCK1, active compounds read low 1.04 and 0.983 | locus YJL115W, strain asf1, active compounds read low 1.01 | locus YJL129C, strain trk1, active compounds read low 1.02 | locus YJL134W, strain LCB3, active compounds read low 1.01 | locus YJL154C, strain vps35, active compounds read low 1.02 | locus YJL164C, strain tpk1, active compounds read low 1 | locus YJL166W, strain qcr8, active compounds read low 1.05 | locus YJL168C, strain set2, active compounds read low 1.02 | locus YJL187C, strain SWE1 (second series), active compounds read low 1.03 | locus YJL187C, strain SWE1, active compounds read low 1.02 | locus YJR043C, strain POL32, active compounds read low 0.999 | locus YJR066W, strain TOR1, active compounds read low 0.974 | locus YJR075W, strain HOC1, active compounds read low 1.03 | locus YKL009W, strain mrt4, active compounds read low 1.03 | locus YKL068W, active compounds read low 0.999 | locus YKL085W, strain MDH1 (second series), active compounds read low 1.03 | locus YKL085W, strain MDH1, active compounds read low 1.03 | locus YKL160W, strain elf1, active compounds read low 1.02 | locus YKR001C, strain vps1, active compounds read low 1 | locus YKR026C, strain gcn3, active compounds read low 0.993 | locus YKR091W, strain srl3, active compounds read low 1.02 | locus YLL001W, strain dnm1, active compounds read low 1.02 | locus YLL026W, active compounds read low 1 | locus YLL041C, strain sdh2, active compounds read low 1.01 | locus YLR027C, strain aat2, active compounds read low 1 | locus YLR039C, strain RIC1, active compounds read low 0.967 | locus YLR058C, strain SHM2, active compounds read low 1.02 | locus YLR102C, strain apc9, active compounds read low 1.01 | locus YLR113W, strain HOG1, active compounds read low 1 | locus YLR221C, strain rsa3, active compounds read low 1.02 | locus YLR258W, strain gsy2, active compounds read low 1.01 | locus YLR262C, strain YPT6 (second series), active compounds read low 0.964 | locus YLR262C, strain YPT6, active compounds read low 0.978 | locus YLR268W, strain sec22, active compounds read low 1.02 | locus YLR320W, strain mms22, active compounds read low 1 | locus YLR330W, strain CHS5, active compounds read low 1.01 | locus YLR342W, strain FKS1 (second series), active compounds read low 1.01 | locus YLR342W, strain FKS1, active compounds read low 1.02 | locus YLR357W, strain rsc2, active compounds read low 1.02 | locus YLR370C, strain arc18, active compounds read low 1.02 | locus YLR371W, strain rom2, active compounds read low 1.01 | locus YLR384C, strain iki3, active compounds read low 1.01 | locus YLR418C, strain cdc73, active compounds read low 1.07 | locus YML016C, strain PPZ1, active compounds read low 1.01 | locus YML032C, strain rad52, active compounds read low 1.03 | locus YML120C, strain ndi1, active compounds read low 1 | locus YML124C, strain tub3, active compounds read low 1.02 | locus YMR058W, strain fet3, active compounds read low 1.01 | locus YMR078C, strain ctf18, active compounds read low 1.02 | locus YMR125W, strain sto1, active compounds read low 1.02 | locus YMR129W, active compounds read low 1.01 | locus YMR205C, strain PFK2, active compounds read low 1.02 | locus YMR223W, strain ubp8, active compounds read low 1.03 | locus YMR231W, strain pep5, active compounds read low 1.01 | locus YMR307W, strain GAS1, active compounds read low 1.06 | locus YNL067W, strain RPL9B, active compounds read low 1.03 | locus YNL071W, strain lat1, active compounds read low 1 | locus YNL153C, strain GIM3, active compounds read low 1.02 | locus YNL175C, strain NOP13, active compounds read low 0.997 | locus YNL183C, strain NPR1, active compounds read low 0.928 | locus YNL197C, strain WHI3, active compounds read low 0.994 | locus YNL209W, strain ssb2, active compounds read low 1 | locus YNL224C, strain SQS1, active compounds read low 0.99 | locus YNL233W, strain BNI4, active compounds read low 1.02 | locus YNL248C, strain rpa49, active compounds read low 0.952 | locus YNL250W, strain rad50, active compounds read low 1.02 | locus YNL271C, strain bni1, active compounds read low 1.02 | locus YNL298W, strain CLA4, active compounds read low 1.02 | locus YNL307C, strain MCK1, active compounds read low 1.03 | locus YNL322C, strain KRE1 (second series), active compounds read low 1.01 | locus YNR049C, strain mso1, active compounds read low 1.01 | locus YNR052C, strain pop2, active compounds read low 1.01 | locus YOL012C, strain htz1 1.6 | locus YOL147C, strain pex11, active compounds read low 1.01 | locus YOR001W, strain rrp6, active compounds read low 1.03 | locus YOR061W, strain CKA2, active compounds read low 1.01 | locus YOR069W, strain VPS5, active compounds read low 1.01 | locus YOR070C, strain gyp1, active compounds read low 1 | locus YOR080W, strain dia2, active compounds read low 1.03 | locus YOR083W, strain WHI5 (second series), active compounds read low 0.976 | locus YOR083W, strain WHI5, active compounds read low 1.05 | locus YOR106W, strain vam3, active compounds read low 1.02 | locus YOR136W, strain idh2, active compounds read low 1.02 | locus YOR144C, strain elg1, active compounds read low 1.01 | locus YOR184W, strain ser1, active compounds read low 1.03 | locus YOR231W, strain MKK1, active compounds read low 1 | locus YOR265W, strain rbl2, active compounds read low 1 | locus YOR270C, strain vph1, active compounds read low 1.02 | locus YOR290C, strain snf2, active compounds read low 1 | locus YOR316C, strain cot1, active compounds read low 1.02 | locus YPL051W, strain arl3, active compounds read low 1.02 | locus YPL055C, strain LGE1, active compounds read low 1.04 and 1.01 | locus YPL078C, strain atp4, active compounds read low 1.03 | locus YPL106C, strain sse1, active compounds read low 0.989 | locus YPL240C, strain hsp82, active compounds read low 0.999 | locus YPL241C, strain CIN2, active compounds read low 1.01 | locus YPL256C, strain CLN2, active compounds read low 0.998 | locus YPR119W, strain clb2, active compounds read low 1.02 | locus YPR141C, strain kar3, active compounds read low 1.01 | locus YPR163C, strain tif3, active compounds read low 1.02 | locus YPR167C, strain met16, active compounds read low 1.01 | strain wtn01, active compounds read low 1.02
